Assay [1] can be described thus: Drug repurposing screens with cells derived from glioblastoma tumor samples (AID 1345199). Also: nearly all actives have a fitted effect of over 40% in size. Also: potency is read from the fitted curve at half-maximal effect. As to activity, negative = cell killing: % is scaled to controls: 0 for no effect and ±100 for the full control effect. Particulars: GBM patient neurospheres viability, ATP luminescence, 48 h. In outline:
(§1)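 Four patient lines of CD133+ GBM neurospheres were screened at several concentrations; hits were retested in those lines plus three slower-growing GBM lines, using 48-hour treatment and ATP-based viability.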

The next assay relates to astro (control astrocytes). Described as above. Conditions: viability, ATP luminescence, 48 h; series mostly up to 45.9 µM. In outline: as §1
Assay [2] addresses Nuclear receptor subfamily 1 group I member 2 (Rattus norvegicus) (UniProt Q9R1A7). Briefly: qHTS assay for small molecule activators of the rat pregnane X receptor (rPXR) signaling pathway (AID 651751; call rule not given here; also: 0% is about no effect). Particulars: rPXR reporter cells, luciferase (One-Glo), 24 h.
Assay [3] is described as follows: qHTS assay for small molecule activators of the human pregnane X receptor (PXR) signaling pathway (AID 720659; call rule not given here; also: 0% is about no effect). Particulars: DPX-2 HepG2 CYP3A4-luciferase, 24 h; series mostly up to 92.3 µM. In general terms: Quantitative high-throughput screening tests each substance at several concentrations.
Where [4] appears, read: at 45.9 µM (top of the series), tumour line B.
The mark [5] stands for this setting: at 45.9 µM (top of the series), tumour line D.
The mark [6] stands for this setting: at 46.1 µM (top of the series), tumour line C.
Setting [7] is: at 20 µM (top of the series), tumour line C.
[8] abbreviates: at 21.2 µM (top of the series), tumour line B.
Where [9] appears, read: at 21.2 µM (top of the series), tumour line D.
Setting [10] is: at 46 µM (top of the series), tumour line A.

Values joined by “and” are separate entries in the source; they are usually repeats but may differ in a detail not shown here. Identical values can stand only once. A number with no mark means an inactive call. Records with an inconclusive call do not appear. Active and inactive are the calls of the source. Unless noted, calls follow the shape of the dose curve; as a rule, active = well fitted inhibition curve with a large enough effect; inconclusive = small, poorly fitted or top-dose-only effect; inactive = flat fitted curve, though single readings scatter.

Sequence of Nuclear receptor subfamily 1 group I member 2 (Rattus norvegicus) (Q9R1A7 whole entry, looked up): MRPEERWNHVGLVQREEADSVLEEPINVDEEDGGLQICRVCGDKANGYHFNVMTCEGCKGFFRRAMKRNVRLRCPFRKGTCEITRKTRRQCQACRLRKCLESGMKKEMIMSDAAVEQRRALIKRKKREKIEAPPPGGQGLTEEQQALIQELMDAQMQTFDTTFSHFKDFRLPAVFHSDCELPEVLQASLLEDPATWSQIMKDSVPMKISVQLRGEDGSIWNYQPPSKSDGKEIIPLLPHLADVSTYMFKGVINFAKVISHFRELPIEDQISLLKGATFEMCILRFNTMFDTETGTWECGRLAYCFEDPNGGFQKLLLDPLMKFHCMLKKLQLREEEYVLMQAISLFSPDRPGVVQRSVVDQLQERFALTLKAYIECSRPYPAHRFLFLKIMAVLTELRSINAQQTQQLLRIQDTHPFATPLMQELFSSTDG

As for `O=C(OOC(=O)c1ccccc1)c1ccccc1`, the activity, negative = cell killing in assay [1] (setting [4]) is -7.59%; in assay [1] (setting [5]), -7.12%; in assay [1] (setting [6]), -4.84%. Moreover, the molecule was called inactive (in the assay with astro; in assay [3]). For the same molecule, in assay [2], the max response is -0.865%.
As to `O=C(O)CCCCC1CCSS1` (configuration not stated), the activity, negative = cell killing in assay [1] (setting [4]) was -9.35%; in assay [1] (setting [5]), -12.2%; in assay [1] (setting [6]), -7.1%. The result (in the assay with astro; in assay [3]) was inactive. In addition, the max response in assay [2] was -15% and -8.97%.
As for `CC(=O)SC[C@@H](Cc1ccccc1)C(=O)NCC(=O)OCc1ccccc1`, the activity, negative = cell killing was 2.42% in assay [1] (setting [7]), -12.3% in assay [1] (setting [8]) and -8.77% in assay [1] (setting [9]). The outcome in the assay on astro was inactive.
Turning to `CCOc1ccccc1O[C@H](c1ccccc1)[C@H]1CNCCO1`, the activity, negative = cell killing in assay [1] (setting [4]) was -15.3%; in assay [1] (setting [6]) it was 11.5%. Besides, the Potency in assay [1] (tumour line A) was 12.6 µM (active). For the same molecule, the result in the assay with astro was inactive.
Regarding `O=C(CCBr)N1CCN(C(=O)CCBr)CC1`, the activity, negative = cell killing is -9.14% in assay [1] (setting [4]), -7.7% in assay [1] (setting [5]) and -5.97% in assay [1] (setting [6]). Also, the molecule was classed as inactive in the assay with astro.
On to `COC(=O)c1ccc(O)cc1`, for which the figures for the activity, negative = cell killing in assay [1] (setting [4]), in assay [1] (setting [5]) and in assay [1] (setting [6]) were -4.62%, -7.84% and -1.97%, respectively. Moreover, the result (in the assay on astro; in assay [3]) was inactive. The max response in assay [2] is -3.01%.
In the case of `O=c1[nH]c(=O)n([C@H]2C[C@H](O)[C@@H](CO)O2)cc1I`, the activity, negative = cell killing is -27.4% in assay [1] (setting [7]); -17% in assay [1] (setting [8]); -18.1% in assay [1] (at 21.3 µM (top of the series), tumour line A). In the assay with astro, the outcome was inactive.
Turning to `O=C(O)C(S)C(S)C(=O)O` (configuration not stated), the outcome with astro was inactive.
`CCOC(=O)OC(C)OC(=O)[C@@H]1N2C(=O)[C@@H](NC(=O)[C@H](N)c3ccccc3)[C@H]2SC1(C)C` (some centres not stated): the values for the activity, negative = cell killing in assay [1] (setting [7]), in assay [1] (setting [8]) and in assay [1] (setting [9]) were 7.44%, -8.91% and -1.55%, respectively. Moreover, the call with astro was inactive.
`Cc1c(NC(C)C)c(=O)n(-c2ccccc2)n1C`: the activity, negative = cell killing in assay [1] (setting [4]) is 0.947%; in assay [1] (setting [5]) it was -9.1%; in assay [1] (setting [6]), -2.3%. Besides, the result in the assay with astro was inactive.
Turning to `CCCCCCCCCCCCCCCCCCO`, the activity, negative = cell killing in assay [1] (setting [4]) is -13.2%; in assay [1] (setting [5]), -6.74%; in assay [1] (setting [6]), -1.06%. For the same molecule, the outcome (with astro; in assay [3]) was inactive. Also, in assay [2], the max response is 0.797%.
`Cc1cc(C)nc(NS(=O)(=O)c2ccc(N)cc2)n1`: the activity, negative = cell killing in assay [1] (setting [4]) was -8.37%; in assay [1] (setting [10]), -19.9%; in assay [1] (setting [6]) it was -16.8%. The max response in assay [2] is 4.51% and 0.319%.
For `O=c1[nH]c2cc(C(F)(F)F)c(N3CCOCC3)cc2n(CP(=O)(O)O)c1=O`, the figures for the activity, negative = cell killing in assay [1] (setting [4]), in assay [1] (setting [5]) and in assay [1] (setting [6]) were -1.62%, -2.48% and -20.3%, respectively. Besides, the outcome with astro was inactive.
With `C[N+](C)(C)CC[N+]1(C)Cc2c(Cl)c(Cl)c(Cl)c(Cl)c2C1`, the activity, negative = cell killing in assay [1] (setting [4]) is -5.4%; in assay [1] (setting [5]), -17.9%; in assay [1] (setting [6]) it was -19.9%. In addition, in the assay with astro, the molecule was classed as inactive.
With `COc1ccc(O)cc1`, the activity, negative = cell killing in assay [1] (setting [4]) is -15%; in assay [1] (setting [5]) it was -17.8%; in assay [1] (setting [6]) it was -24.9%. Besides, the max response in assay [2] is -3%. Also, in assay [3], the outcome was inactive.
With `O=C(O)Cc1ccc(CCNS(=O)(=O)c2ccc(Cl)cc2)cc1`, the activity, negative = cell killing in assay [1] (setting [4]) is -9.63%; in assay [1] (setting [5]), -6.01%. Moreover, in the assay with astro, the outcome was inactive.
On to `C=CCN1C[C@H](C(=O)N(CCCN(C)C)C(=O)NCC)C[C@@H]2c3cccc4[nH]cc(c34)C[C@H]21`, for which, in assay [1] (setting [4]), the activity, negative = cell killing was -13.1%. In addition, the outcome in the assay with astro was inactive.
Regarding `c1ccc2[nH]ccc2c1`, the values for the activity, negative = cell killing in assay [1] (setting [4]), in assay [1] (setting [10]) and in assay [1] (setting [6]) were -8.88%, -21.8% and 0.178%, respectively. Besides, the molecule was classed as inactive in the assay on astro.
`Cc1ccc(S(=O)(=O)NC(=O)NC2CCCCCCC2)cc1`: the activity, negative = cell killing was -4.76% in assay [1] (setting [4]), 3.34% in assay [1] (setting [5]) and -27.8% in assay [1] (setting [10]). For the same molecule, the molecule was classed as inactive with astro.
With `NS(=O)(=O)c1ccc(NC(=O)CCC(=O)O)cc1`, the activity, negative = cell killing is -12.7% in assay [1] (setting [4]), 0.766% in assay [1] (setting [5]) and -4.81% in assay [1] (setting [6]). The result in the assay with astro was inactive.
On to `CN(C/C=C/C#CC(C)(C)C)Cc1cccc2ccccc12`, for which, in assay [1] (setting [6]), the activity, negative = cell killing is -0.19%. Further, the Potency in assay [1] (tumour line A) is 20 µM (active). The call in the assay with astro was inactive.
`Cc1cccc(C)c1NC(=O)CC12CCCN1CCC2`: the activity, negative = cell killing was -10.6% in assay [1] (setting [4]) and -15.8% in assay [1] (setting [5]). In the assay with astro, the molecule was classed as inactive.
On to `O=C1c2cccc(O)c2C(=O)c2c(O)cccc21`, for which the activity, negative = cell killing in assay [1] (setting [6]) is -4.97%. Besides, the Potency in assay [1] (tumour line A) was 11.2 µM (active). The outcome (in the assay on astro; in assay [3]) was inactive. For the same molecule, the max response in assay [2] was 4.48%.
In the case of `CCCCCCCCCCCCCCCCN`, the values for the activity, negative = cell killing in assay [1] (setting [4]), in assay [1] (setting [5]) and in assay [1] (setting [6]) were -8.19%, -19.2% and -20.5%, respectively. In addition, the molecule was called inactive with astro.
In the case of `NCc1ccc(S(N)(=O)=O)cc1`, the activity, negative = cell killing was 8.51% in assay [1] (setting [7]), -1.96% in assay [1] (setting [8]) and -7.46% in assay [1] (setting [9]). Also, the molecule was called inactive with astro.
`CCCCCCCC(=O)OCC(COC(=O)CCCCCCC)OC(=O)CCCCCCC`: the activity, negative = cell killing is -10.1% in assay [1] (setting [4]), -25.3% in assay [1] (setting [5]) and -9.12% in assay [1] (setting [6]). Moreover, the max response in assay [2] is -0.801%. Further, the outcome in assay [3] was inactive.
On to `CC(=O)Nc1cccc(O)c1`, for which the activity, negative = cell killing was -7.47% in assay [1] (setting [4]), -9.18% in assay [1] (setting [5]) and -17.1% in assay [1] (setting [6]). In addition, the max response in assay [2] is -4.25%. For the same molecule, the molecule was classed as inactive in assay [3].

Values taken from PubChem BioAssay (NCATS).
